Source: PubChem BioAssay (National Center for Advancing Translational Sciences (NCATS))
In the library only some 3% were active in any assay of this set; here they are far more common.
p53ts 39C tox: p53ts cell cytotoxicity, nonpermissive temperature. 1.5% of 130,000 active. H1299-p53A138V viability at 39C, ATP luminescence, 24 h. Potency, µM (top dose mostly 46.1 µM), inactives show at the top dose activity change, negative = cell killing, usual class: cytotoxic; also: % is scaled to controls: 0 for no effect and ±100 for the full control effect; nearly all actives have a fitted effect of over 55% in size
Imprint erasure: induces erasure of genomic imprints in mouse ES cells. Potency, µM (series often up to 60.7 µM), for inactives: top-dose activity change, positive = activation, usual class: activators. 0.02% of 110,000 active. mouse ES Peg3-LacZ reporter, beta-gal luminescence, 40 h. AID 1948
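Each well holds 300 Peg3LacZ-Neo (maternal) female ES cells incubated 40 h at 37C, 5% CO2. LacZ is measured by BetaGlo luminescence, with AC50 and maximum efficacy derived from dose-response curves.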
CRE Fsk mod: CRE-bla signaling modulation under forskolin stimulation. CHO CRE-bla reporter (cAMP response element driving beta-lactamase), forskolin EC10, beta-lactamase ratio. Potency, µM (highest dose often 38.2 µM), inactives show top-dose activity change, negative = inhibition, usual class: activators. 2.5% of 71,000 active; active = well fitted activation curve with a large enough effect in the signal ratio, with a control signal flat, not every such curve was filed as active; inconclusive = small, poorly fitted or top-dose-only effect, or effect the other way, or a change in a side signal; the % refers to the signal ratio; also: % of control where 0% means no effect
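CRE-bla CHO cells stimulated with EC10 NKH 477 (water-soluble forskolin) and compound titrations, 3 h at 37C; beta-lactamase read with CCF4 after 2 h at room temperature. Activity from 460/530 nm emission ratio, AC50 values for positive or negative modulation.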
p53ts 32C kill: p53ts cell cytotoxicity, permissive temperature | H1299-p53A138V at 32C, ATP luminescence viability, 24 h | Potency, µM (top dose mostly 46.1 µM), for the others: at the highest dose activity change, negative = cytotoxicity, most hits filed as cytotoxic | 0.93% of 130,000 active | AID 924;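 also: 0% = DMSO and -100% = full killing by reference compound; nearly all actives have a fitted effect of over 55% in size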
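Cells: H1299 p53ts (A138V), 600/well, pre-incubated 16–30 h at 37C. Cpd up to 46 uM, 24 h, 32C. Readout: ATPlite luminescence, 20 min RT. Normalization: DMSO vs tamoxifen 100 uM. AC50 by Hill equation.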
IkB sig inh: IkB pathway inhibition in ABC-DLBCL cells; AID 445; Potency, µM (top dose mostly 57.1 µM), inactives show at the top dose IkBa stabilization activation; 0.04% of 110,000 active; ABC-DLBCL IkBa-CBG/CBR dual luciferase ratio, 4 h; response scale: scaled: untreated 0%, proteasome inhibitor 100%; active = well fitted curve in the direction sought with a large enough effect in the signal ratio, not every such curve was filed as active; inconclusive = small, poorly fitted or top-dose-only effect, or a change in a side signal; the % refers to the signal ratio;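 also: the direction sought is a rising ratio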
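Curves were fitted separately to fusion (green), unfused (red) and ratio luminescence, then classed by r2, magnitude and activity. Cells: OCI-Ly3, 4 h compound plus doxycycline at 37C; 10 uM MG-132 defined full response.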
* hit, by the source's call; [ ] = another dose, or the depositor's remark. Unless noted, calls follow the shape of the dose curve; as a rule, active = well fitted curve in the direction sought with a large enough effect; inconclusive = small, poorly fitted or top-dose-only effect, or another doubt; inactive = no such curve, though single readings can be large; an effect the other way counts as inactive or inconclusive. Potency is read from the fitted curve at half-maximal effect.

`CSc1ccc(/C=C/c2nc3ccccc3n2S(=O)(=O)c2ccc(F)c(C)c2)cc1` gave p53ts 39C tox 3.98µM*, Imprint erasure -26.2%[10.9 µM], p53ts 32C kill 7.94µM* and IkB sig inh inconclusive.
For CCC1C(C#N)=C(N)OC2=C1C(=O)CC(C)(C)C2 (centres undefined) the results were p53ts 39C tox 32.4%, Imprint erasure -1.2%, CRE Fsk mod inconclusive, p53ts 32C kill 4.8% and IkB sig inh 1.5%.
COc1ccc(OC)c(-c2cc(C(=O)Nc3cnn(Cc4ccc(Cl)cc4Cl)c3)no2)c1 was read as p53ts 39C tox 3.98µM*, Imprint erasure -12.0%[10.9 µM], p53ts 32C kill inconclusive and IkB sig inh inconclusive.
For COc1ccc2c(c1)CCc1c(C(=O)Nc3cnn(Cc4ccc(Cl)cc4Cl)c3)noc1-2 the results were p53ts 39C tox -29.6%, Imprint erasure -5.8%[10.9 µM], p53ts 32C kill -11.3% and IkB sig inh inconclusive.
Screening Nc1nc(CSc2nc3ccccc3[nH]2)nc(N2CCOCC2)n1 returned p53ts 39C tox 1.5%, Imprint erasure -2.7%, CRE Fsk mod 10µM*, p53ts 32C kill 7.0% and IkB sig inh -0.8%.
`COCCOC(=O)c1[nH]c2c(c1C)C(=O)CC(c1ccccc1)C2` (centres undefined) gave p53ts 39C tox 4.1%, Imprint erasure -21.3%, CRE Fsk mod inconclusive, p53ts 32C kill 15.7% and IkB sig inh 1.2%.
For Cc1ccc(-c2n[nH]c3c2C(c2cccs2)N(c2ccc(Cl)cc2)C3=O)cc1 (centres undefined) the results were p53ts 39C tox inconclusive, Imprint erasure -7.2%[10.9 µM], p53ts 32C kill inconclusive and IkB sig inh inconclusive.
CCC(C)n1cnc2c(c1=O)c1nc3ccccc3nc1n2Cc1ccc2c(c1)OCO2 (centres undefined) was read as p53ts 39C tox 4.7%, Imprint erasure -7.7%, CRE Fsk mod 15.8µM*, p53ts 32C kill -4.8% and IkB sig inh inconclusive.
CN(C)Cc1cc(O)c(O)c(CN(C)C)c1 was read as p53ts 39C tox 4.3%[9.22 µM], Imprint erasure -13.3%[10.9 µM], CRE Fsk mod -6.9%[7.6 µM], p53ts 32C kill 2.0%[9.22 µM] and IkB sig inh 0.9%[11.4 µM].
Screening CN(C)C(=O)c1ccc(-c2nc(N3CCOCC3)c3ccccc3n2)cc1 returned p53ts 39C tox -9.8%, Imprint erasure inconclusive, CRE Fsk mod 10µM*, p53ts 32C kill inconclusive and IkB sig inh 0.0%[11.4 µM].
Screening O=C(NCCc1ccccc1Cl)c1ccc2c(c1)nc1n2CCOC1 returned p53ts 39C tox 3.98µM*, Imprint erasure -19.1%[10.9 µM], p53ts 32C kill 15.8µM* and IkB sig inh -2.2%.
CCN1CCc2nc(NC(=O)c3ccc4c(c3)OCCO4)sc2C1 was read as p53ts 39C tox inconclusive, Imprint erasure -30.1%, CRE Fsk mod 9.4%, p53ts 32C kill inconclusive and IkB sig inh 0.6%.
Screening COc1ccc(NC(=O)CCS(=O)(=O)c2nc(-c3cccs3)cc(C(F)(F)F)n2)cc1OC returned p53ts 39C tox 3.98µM*, Imprint erasure -10.3%[10.9 µM], p53ts 32C kill inconclusive and IkB sig inh inconclusive.
`COC(=O)COc1ccc(Oc2nc(NC(C)(C)C)nc(N3CCOCC3)n2)nn1` gave p53ts 39C tox -0.8%, Imprint erasure -6.4%[10.9 µM], p53ts 32C kill -2.8% and IkB sig inh -1.4%.
`Cc1cc(NC(=O)CSc2nnc(-c3ccc4c(c3)OCCO4)o2)no1` gave p53ts 39C tox 0.794µM*, Imprint erasure -80.9%, CRE Fsk mod inconclusive, p53ts 32C kill 5.01µM* and IkB sig inh -1.1%.
Cc1cc(NC(=O)CCCS(=O)(=O)c2nc(-c3cccs3)cc(C(F)(F)F)n2)no1 was read as p53ts 39C tox inconclusive, Imprint erasure -31.2%, CRE Fsk mod inconclusive, p53ts 32C kill inconclusive and IkB sig inh inconclusive.
`Cc1ccc(Nc2nnc(SCC(=O)Nc3cccc(S(=O)(=O)N4CCCCC4)c3)s2)cc1` gave p53ts 39C tox 11.2µM* and p53ts 32C kill -19.7%.
COc1cc(-c2nc(-c3cccc(C)c3)no2)cc(OC)c1OC was read as p53ts 39C tox 1.3%, Imprint erasure -17.0%, CRE Fsk mod 0.794µM*, p53ts 32C kill 3.3% and IkB sig inh inconclusive.
Screening COc1ccccc1CCn1c(=O)c(-c2ccc(F)c(F)c2)nc2cncnc21 returned p53ts 39C tox -14.4%, Imprint erasure -4.6%, CRE Fsk mod 10µM*, p53ts 32C kill -6.5% and IkB sig inh -0.3%[11.4 µM].
Screening O=C(Nc1cccnc1)c1cnn2c(C(F)F)cc(C3CC3)nc12 returned p53ts 39C tox -11.7%, Imprint erasure 2.2%, CRE Fsk mod 7.94µM*, p53ts 32C kill -2.6% and IkB sig inh -0.2%.
For O=C(CCCn1c(=O)c2cccn2c2ccccc21)NCCc1ccc(Cl)cc1 the results were p53ts 39C tox 12.6µM*, Imprint erasure -21.5%[10.9 µM], p53ts 32C kill 10µM* and IkB sig inh inconclusive.
For Cn1c(=O)c2c(nc(SCC(=O)Nc3ccccc3F)n2Cc2ccccc2F)n(C)c1=O the results were p53ts 39C tox 4.8%, Imprint erasure -13.2%[10.9 µM], p53ts 32C kill 2.8% and IkB sig inh inconclusive.
COc1cc(C(=O)OCc2cc3ccccc3[nH]c2=O)cc(OC)c1OC was read as p53ts 39C tox 7.2%, Imprint erasure 4.5%, CRE Fsk mod 3.16µM*, p53ts 32C kill 5.4% and IkB sig inh -0.5%.
Screening CCN(C(=O)c1ccc(C(=O)N(CC)c2ccccc2C)cc1)c1ccccc1C returned p53ts 39C tox 15.5%, Imprint erasure -8.3%[10.9 µM], p53ts 32C kill 7.7% and IkB sig inh inconclusive.
`COC(=O)c1c(-c2cccs2)csc1NC(=O)CN1CCOCC1` gave p53ts 39C tox -11.3%, Imprint erasure -23.1%, CRE Fsk mod 3.16µM*, p53ts 32C kill 9.3% and IkB sig inh 3.6%.
For Cc1cc(C)nc(N2CCCC(C(=O)Nc3ccc4nc(C)c(C)nc4c3)C2)n1 (centres undefined) the results were p53ts 39C tox -5.6%, Imprint erasure -13.7%, CRE Fsk mod 6.31µM*, p53ts 32C kill 1.2% and IkB sig inh inconclusive.
Screening CC1(C)CCC2=C(O1)c1ccccc1C(=O)C2=O returned p53ts 39C tox 5.01µM*, Imprint erasure -78.7%, CRE Fsk mod -2.2%, p53ts 32C kill 5.01µM* and IkB sig inh inconclusive.
c1ccc(CNc2nc3ccccc3n3cnnc23)nc1 was read as p53ts 39C tox -8.0%, Imprint erasure -12.4%, CRE Fsk mod 12.6µM*, p53ts 32C kill -1.8% and IkB sig inh -1.1%.
Screening Cc1sc2nc(SCc3nnc(-c4cccs4)o3)n(C3CCCC3)c(=O)c2c1C returned p53ts 39C tox -1.7%, Imprint erasure -4.5%, CRE Fsk mod inconclusive, p53ts 32C kill 2.6% and IkB sig inh 0.8%.
`O=C(NCCc1ccccc1)c1ccc(CSc2nc3cccnc3n2Cc2ccc(F)cc2)cc1` gave p53ts 32C kill 15.0%.
